Results on 22 compounds are retold here after ChEMBL document CHEMBL2218924, “A broad activity screen in support of a chemogenomic map for kinase signalling research and drug discovery” (Biochem J, 2013).

Structures are written as SMILES.

Assay [1] addresses Vascular endothelial growth factor receptor 3 (Homo sapiens) (UniProt P35916). To be noted: at 10 µM.
Assay [2] deals with Macrophage colony-stimulating factor 1 receptor (Homo sapiens) (UniProt P07333). The settings on record: at 1 µM.
Assay [3] has the same target. The settings on record: at 10 µM.
Assay [4] has as its target Tyrosine-protein kinase Fyn (Homo sapiens) (UniProt P06241). To be noted: at 1 µM.
The target is the same in assay [5]. The settings on record: at 10 µM.
Assay [6] concerns the target T1, Mitogen-activated protein kinase kinase kinase kinase 2 (Homo sapiens) (UniProt Q12851).
T1 sequence (whole entry): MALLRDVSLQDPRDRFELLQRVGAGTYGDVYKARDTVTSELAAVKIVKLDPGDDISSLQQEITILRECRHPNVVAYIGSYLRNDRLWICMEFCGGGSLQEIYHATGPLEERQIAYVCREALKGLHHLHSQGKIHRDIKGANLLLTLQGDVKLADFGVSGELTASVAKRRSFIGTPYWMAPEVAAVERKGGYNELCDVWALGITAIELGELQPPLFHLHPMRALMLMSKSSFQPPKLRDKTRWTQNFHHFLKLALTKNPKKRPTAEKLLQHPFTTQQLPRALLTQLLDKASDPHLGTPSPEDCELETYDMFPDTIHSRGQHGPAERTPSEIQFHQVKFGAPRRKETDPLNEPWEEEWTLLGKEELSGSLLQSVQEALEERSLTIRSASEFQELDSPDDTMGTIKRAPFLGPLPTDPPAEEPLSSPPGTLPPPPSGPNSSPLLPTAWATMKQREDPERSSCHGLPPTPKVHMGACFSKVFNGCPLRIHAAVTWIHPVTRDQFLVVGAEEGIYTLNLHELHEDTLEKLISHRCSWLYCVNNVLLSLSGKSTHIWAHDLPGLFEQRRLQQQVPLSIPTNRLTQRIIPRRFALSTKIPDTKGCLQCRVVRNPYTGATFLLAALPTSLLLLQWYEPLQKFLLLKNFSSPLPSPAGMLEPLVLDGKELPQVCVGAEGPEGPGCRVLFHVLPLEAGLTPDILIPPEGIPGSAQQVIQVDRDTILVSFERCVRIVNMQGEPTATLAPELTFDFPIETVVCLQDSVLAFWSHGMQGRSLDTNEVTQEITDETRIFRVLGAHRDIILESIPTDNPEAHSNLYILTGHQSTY
To be noted: at 1 µM.

Assay [7] deals with T1, Mitogen-activated protein kinase kinase kinase kinase 2 (Homo sapiens). To be noted: at 10 µM.
The target of assay [8] is G protein-coupled receptor kinase 5 (Homo sapiens) (UniProt P34947). The settings on record: at 1 µM.
Assay [9] has the same target. To be noted: at 10 µM.
Assay [10] has as its target G protein-coupled receptor kinase 6 (Homo sapiens) (UniProt P43250). The settings on record: at 1 µM.
The target is the same in assay [11]. To be noted: at 10 µM.
Assay [12] concerns the target T2, Rhodopsin kinase GRK7 (Homo sapiens) (UniProt Q8WTQ7).
T2 sequence (whole entry): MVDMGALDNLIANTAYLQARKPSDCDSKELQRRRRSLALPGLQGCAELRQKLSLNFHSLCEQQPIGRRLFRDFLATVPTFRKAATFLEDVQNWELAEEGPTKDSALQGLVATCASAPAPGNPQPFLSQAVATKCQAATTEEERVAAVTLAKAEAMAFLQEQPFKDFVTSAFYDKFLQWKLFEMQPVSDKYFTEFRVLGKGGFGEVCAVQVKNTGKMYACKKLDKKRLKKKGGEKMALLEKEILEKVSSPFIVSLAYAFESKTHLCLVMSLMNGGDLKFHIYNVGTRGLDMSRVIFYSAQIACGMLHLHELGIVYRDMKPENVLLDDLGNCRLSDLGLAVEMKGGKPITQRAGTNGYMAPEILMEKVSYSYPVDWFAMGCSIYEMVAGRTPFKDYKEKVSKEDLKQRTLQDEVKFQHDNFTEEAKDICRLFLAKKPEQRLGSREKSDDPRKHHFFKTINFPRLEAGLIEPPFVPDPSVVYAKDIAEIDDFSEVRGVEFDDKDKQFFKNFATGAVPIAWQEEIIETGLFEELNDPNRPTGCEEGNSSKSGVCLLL
To be noted: at 1 µM.

Assay [13] concerns the target T2, Rhodopsin kinase GRK7 (Homo sapiens). To be noted: at 10 µM.
The target of assay [14] is Glycogen synthase kinase-3 alpha (Homo sapiens) (UniProt P49840). To be noted: at 1 µM.
The target is the same in assay [15]. To be noted: at 10 µM.
For assay [16], the target named is Glycogen synthase kinase-3 beta (Homo sapiens) (UniProt P49841). The settings on record: at 1 µM.
For assay [17] the target is unchanged. The settings on record: at 10 µM.
Assay [18] deals with Homeodomain-interacting protein kinase 1 (Homo sapiens) (UniProt Q86Z02). The settings on record: at 1 µM.
Assay [19] shares this target. The settings on record: at 10 µM.
Assay [20] addresses Homeodomain-interacting protein kinase 2 (Homo sapiens) (UniProt Q9H2X6). To be noted: at 1 µM.

Sequence of Glycogen synthase kinase-3 beta (Homo sapiens) (P49841 whole entry, looked up): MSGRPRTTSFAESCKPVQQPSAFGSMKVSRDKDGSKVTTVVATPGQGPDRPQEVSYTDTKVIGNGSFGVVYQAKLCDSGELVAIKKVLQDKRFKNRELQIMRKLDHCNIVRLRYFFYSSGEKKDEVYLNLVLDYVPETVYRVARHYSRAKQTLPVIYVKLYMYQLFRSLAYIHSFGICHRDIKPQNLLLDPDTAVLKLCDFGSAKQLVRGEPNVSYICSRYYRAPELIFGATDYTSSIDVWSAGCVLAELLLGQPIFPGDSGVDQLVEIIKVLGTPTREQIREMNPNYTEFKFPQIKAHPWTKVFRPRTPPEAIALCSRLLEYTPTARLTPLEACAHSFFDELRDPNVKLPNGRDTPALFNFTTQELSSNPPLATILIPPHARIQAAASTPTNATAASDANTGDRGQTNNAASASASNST
Sequence of G protein-coupled receptor kinase 6 (Homo sapiens) (P43250 whole entry, looked up): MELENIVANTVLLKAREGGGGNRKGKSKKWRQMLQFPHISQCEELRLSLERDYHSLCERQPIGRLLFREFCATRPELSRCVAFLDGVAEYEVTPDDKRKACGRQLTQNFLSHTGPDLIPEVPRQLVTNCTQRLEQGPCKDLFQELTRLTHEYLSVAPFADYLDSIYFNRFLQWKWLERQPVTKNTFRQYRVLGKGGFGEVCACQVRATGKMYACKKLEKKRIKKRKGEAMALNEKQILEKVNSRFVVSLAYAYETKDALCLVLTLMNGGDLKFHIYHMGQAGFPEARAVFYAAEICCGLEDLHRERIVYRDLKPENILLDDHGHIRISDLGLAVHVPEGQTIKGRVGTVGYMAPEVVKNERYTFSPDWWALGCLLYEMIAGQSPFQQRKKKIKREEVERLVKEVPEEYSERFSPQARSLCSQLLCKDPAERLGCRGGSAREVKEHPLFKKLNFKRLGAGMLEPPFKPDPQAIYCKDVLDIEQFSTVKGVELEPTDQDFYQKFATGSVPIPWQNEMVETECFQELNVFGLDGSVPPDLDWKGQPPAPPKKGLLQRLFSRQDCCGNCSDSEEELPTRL
Sequence of Vascular endothelial growth factor receptor 3 (Homo sapiens) (P35916 whole entry): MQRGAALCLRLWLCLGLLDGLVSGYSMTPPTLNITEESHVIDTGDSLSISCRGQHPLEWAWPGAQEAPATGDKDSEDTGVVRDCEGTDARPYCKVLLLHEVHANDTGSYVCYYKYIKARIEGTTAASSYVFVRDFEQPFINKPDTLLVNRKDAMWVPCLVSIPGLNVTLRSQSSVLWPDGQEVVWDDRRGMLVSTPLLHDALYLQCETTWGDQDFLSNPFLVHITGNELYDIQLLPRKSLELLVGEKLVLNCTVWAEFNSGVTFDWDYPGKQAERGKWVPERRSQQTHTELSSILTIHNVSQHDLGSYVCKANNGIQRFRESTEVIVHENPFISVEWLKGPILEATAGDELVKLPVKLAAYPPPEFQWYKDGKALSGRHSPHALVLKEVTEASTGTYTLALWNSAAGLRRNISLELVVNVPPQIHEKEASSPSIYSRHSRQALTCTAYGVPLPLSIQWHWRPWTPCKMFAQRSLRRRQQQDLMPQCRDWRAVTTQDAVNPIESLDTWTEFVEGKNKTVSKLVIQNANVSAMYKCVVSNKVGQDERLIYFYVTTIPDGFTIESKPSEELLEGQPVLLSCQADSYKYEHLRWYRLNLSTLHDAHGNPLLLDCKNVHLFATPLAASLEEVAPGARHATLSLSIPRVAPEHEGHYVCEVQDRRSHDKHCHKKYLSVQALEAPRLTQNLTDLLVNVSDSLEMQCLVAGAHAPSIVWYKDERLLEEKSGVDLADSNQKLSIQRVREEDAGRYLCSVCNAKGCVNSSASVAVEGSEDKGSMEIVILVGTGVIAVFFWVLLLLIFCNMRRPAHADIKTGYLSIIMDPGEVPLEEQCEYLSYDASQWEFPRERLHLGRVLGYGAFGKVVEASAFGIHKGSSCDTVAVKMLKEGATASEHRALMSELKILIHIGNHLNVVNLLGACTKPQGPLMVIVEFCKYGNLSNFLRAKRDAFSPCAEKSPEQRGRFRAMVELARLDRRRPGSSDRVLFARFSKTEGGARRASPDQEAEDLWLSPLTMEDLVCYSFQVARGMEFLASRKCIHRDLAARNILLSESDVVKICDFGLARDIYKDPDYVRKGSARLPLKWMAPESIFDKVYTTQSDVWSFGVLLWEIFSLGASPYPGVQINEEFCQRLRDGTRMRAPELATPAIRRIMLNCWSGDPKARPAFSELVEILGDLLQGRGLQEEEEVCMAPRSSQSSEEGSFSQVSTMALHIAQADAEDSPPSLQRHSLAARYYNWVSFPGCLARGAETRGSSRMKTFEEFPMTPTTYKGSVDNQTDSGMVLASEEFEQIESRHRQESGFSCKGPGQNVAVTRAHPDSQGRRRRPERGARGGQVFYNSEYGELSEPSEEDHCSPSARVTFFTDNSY
Sequence of G protein-coupled receptor kinase 5 (Homo sapiens) (P34947 whole entry, looked up): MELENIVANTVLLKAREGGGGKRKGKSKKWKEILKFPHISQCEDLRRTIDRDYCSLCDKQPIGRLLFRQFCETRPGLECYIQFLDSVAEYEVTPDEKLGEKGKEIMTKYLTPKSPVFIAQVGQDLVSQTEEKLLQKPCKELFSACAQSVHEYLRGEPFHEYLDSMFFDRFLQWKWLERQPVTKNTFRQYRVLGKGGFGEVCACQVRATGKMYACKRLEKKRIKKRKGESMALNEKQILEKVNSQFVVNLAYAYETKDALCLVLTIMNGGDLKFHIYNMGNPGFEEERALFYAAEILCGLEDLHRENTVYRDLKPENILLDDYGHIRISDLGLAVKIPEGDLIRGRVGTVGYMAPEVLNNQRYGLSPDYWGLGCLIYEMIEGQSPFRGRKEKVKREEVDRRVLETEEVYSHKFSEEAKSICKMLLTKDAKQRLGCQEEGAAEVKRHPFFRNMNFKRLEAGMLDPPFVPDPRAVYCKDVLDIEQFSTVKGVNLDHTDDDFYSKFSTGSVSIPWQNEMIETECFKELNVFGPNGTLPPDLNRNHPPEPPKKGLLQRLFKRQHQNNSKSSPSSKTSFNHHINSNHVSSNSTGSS
Sequence of Tyrosine-protein kinase Fyn (Homo sapiens) (P06241 2-537 limits assumed): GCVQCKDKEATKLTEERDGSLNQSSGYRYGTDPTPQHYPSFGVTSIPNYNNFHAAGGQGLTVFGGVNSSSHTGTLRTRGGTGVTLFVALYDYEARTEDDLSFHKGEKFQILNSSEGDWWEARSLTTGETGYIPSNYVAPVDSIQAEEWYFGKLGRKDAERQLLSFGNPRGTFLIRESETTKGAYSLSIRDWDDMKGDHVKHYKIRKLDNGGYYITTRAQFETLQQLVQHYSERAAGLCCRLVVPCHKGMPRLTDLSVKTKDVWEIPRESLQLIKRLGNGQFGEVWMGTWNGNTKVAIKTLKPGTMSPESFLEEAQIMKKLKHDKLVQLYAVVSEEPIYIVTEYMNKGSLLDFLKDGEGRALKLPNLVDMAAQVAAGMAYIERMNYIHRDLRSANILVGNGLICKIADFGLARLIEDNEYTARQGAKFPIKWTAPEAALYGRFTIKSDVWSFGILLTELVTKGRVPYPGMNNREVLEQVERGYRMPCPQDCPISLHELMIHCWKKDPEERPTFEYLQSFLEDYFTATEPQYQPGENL
Sequence of Macrophage colony-stimulating factor 1 receptor (Homo sapiens) (P07333 whole entry): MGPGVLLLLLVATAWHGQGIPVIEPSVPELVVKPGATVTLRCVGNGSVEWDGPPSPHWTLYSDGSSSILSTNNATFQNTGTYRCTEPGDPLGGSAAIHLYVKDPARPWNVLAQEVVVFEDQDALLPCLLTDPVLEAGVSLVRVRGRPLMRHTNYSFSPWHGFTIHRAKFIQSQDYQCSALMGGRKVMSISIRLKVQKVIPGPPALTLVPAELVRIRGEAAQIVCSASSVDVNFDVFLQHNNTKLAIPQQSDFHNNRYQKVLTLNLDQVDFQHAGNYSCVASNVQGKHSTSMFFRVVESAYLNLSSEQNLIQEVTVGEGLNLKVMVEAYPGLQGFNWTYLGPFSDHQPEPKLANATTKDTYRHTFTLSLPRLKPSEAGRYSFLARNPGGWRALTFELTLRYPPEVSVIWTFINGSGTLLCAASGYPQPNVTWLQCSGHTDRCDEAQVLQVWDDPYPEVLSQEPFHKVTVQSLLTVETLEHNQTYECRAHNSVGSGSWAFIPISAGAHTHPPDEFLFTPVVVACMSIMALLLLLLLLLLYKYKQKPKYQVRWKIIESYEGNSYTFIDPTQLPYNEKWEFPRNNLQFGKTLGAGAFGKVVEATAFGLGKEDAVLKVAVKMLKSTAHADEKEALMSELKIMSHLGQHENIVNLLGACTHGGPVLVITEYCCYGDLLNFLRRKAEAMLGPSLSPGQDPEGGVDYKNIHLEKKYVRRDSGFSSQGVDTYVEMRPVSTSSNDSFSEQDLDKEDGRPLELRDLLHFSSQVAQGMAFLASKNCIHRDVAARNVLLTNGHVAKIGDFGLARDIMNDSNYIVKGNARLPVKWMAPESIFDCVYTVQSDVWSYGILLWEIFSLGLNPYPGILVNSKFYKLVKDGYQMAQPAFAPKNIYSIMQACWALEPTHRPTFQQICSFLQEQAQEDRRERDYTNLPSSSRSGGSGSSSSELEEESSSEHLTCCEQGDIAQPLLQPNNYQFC
Sequence of Glycogen synthase kinase-3 alpha (Homo sapiens) (P49840 2-483 limits assumed): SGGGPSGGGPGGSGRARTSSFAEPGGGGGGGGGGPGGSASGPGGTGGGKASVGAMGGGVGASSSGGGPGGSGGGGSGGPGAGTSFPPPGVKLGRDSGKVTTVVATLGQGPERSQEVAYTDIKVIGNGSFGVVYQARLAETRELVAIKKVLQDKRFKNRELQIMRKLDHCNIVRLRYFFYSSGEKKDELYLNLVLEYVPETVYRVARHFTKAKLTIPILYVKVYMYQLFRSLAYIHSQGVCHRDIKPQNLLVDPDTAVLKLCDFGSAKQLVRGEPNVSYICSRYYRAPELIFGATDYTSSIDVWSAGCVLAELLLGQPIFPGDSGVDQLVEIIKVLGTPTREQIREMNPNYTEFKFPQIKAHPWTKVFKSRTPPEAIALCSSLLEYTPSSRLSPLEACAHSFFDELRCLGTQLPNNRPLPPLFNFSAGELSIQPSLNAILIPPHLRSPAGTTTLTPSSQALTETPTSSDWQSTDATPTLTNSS

As for `COC(=O)[C@@]1(O)C[C@H]2O[C@]1(C)n1c3ccccc3c3c4c(c5c6ccccc6n2c5c31)C(=O)NC4`, the residual activity in [1] was 1%; in assay [2] it was 2%; in [3], 1%; in assay [4], 4%; in assay [5], 0%; in assay [6] it was 0%. Further, the residual activity is 1% in assay [7]; 40% in [8]; 5% in [9]; 36% in assay [10]; 5% in assay [11]; 4% in assay [12]. In addition, the residual activity in assay [13] was found to be 4%; in assay [14] it was 14%; in [15], 3%; in [16], 29%; in assay [17], 10%; in [18], 78%. The residual activity in assay [19] came out at 15%; in [20] it was 22%.
As for `COc1cc2ncnc(Nc3ccc(OCc4ccccc4)cc3)c2cc1OC`, the residual activity in assay [1] turned out to be 2%; in assay [2], 20%; in assay [3], 11%; in assay [4] it was 79%; in assay [5], 64%; in [6], 101%. Also, the residual activity in assay [7] worked out at 85%; in assay [8], 101%; in assay [9], 97%; in assay [10], 98%; in assay [11], 97%; in assay [12], 105%. Also, the residual activity was found to be 99% in assay [13]; 100% in assay [14]; 160% in assay [15]; 104% in assay [16]; 119% in [17]; 102% in [18]. Besides, the residual activity in [19] turned out to be 105%; in assay [20] it was 104%.
As to `COc1ccc2c(c[n+](C)c3c4cc5c(cc4ccc23)OCO5)c1OC`, the residual activity in assay [1] worked out at 62%; in [2], 87%; in assay [3] it was 74%; in assay [4], 92%; in assay [5] it was 63%; in [7], 72%. Besides, the residual activity is 82% in assay [9]; 96% in assay [10]; 93% in [11]; 99% in assay [12]; 91% in assay [13]; 126% in [14]. In addition, the residual activity in [16] was 97%; in assay [17], 83%.
As for `O=C1NC(=O)C(c2cn(CCCO)c3ncccc23)=C1c1cnccn1`, the residual activity in assay [8] amounted to 100%.
For the compound `CC(C)(C)c1cc(C=C(C#N)C#N)cc(Br)c1O`, the residual activity was 83% in [1]; 97% in assay [2]; 76% in [3]; 15% in assay [5]; 113% in assay [6]; 120% in assay [8]. The residual activity in [9] turned out to be 100%; in [10], 106%; in assay [11], 104%; in assay [12], 113%; in assay [13], 102%; in assay [14] it was 117%. Also, the residual activity amounted to 74% in [15]; 106% in assay [16]; 96% in assay [17]; 107% in assay [18]; 104% in assay [19]; 101% in assay [20].
As for `O=C1NC(=O)c2c1c1c3ccccc3n3c1c1c2c2ccccc2n1C1CCC3O1`, the residual activity in assay [1] was found to be 2%; in assay [2] it was 30%; in [3] it was 26%; in assay [4] it was 81%; in assay [5], 75%; in assay [6], 20%. The residual activity came to 10% in assay [7]; 15% in [14]; 3% in assay [15]; 40% in [16]; 23% in [17]; 42% in assay [20].
For the compound `O=c1[nH]c2ccccc2n1C1CCN(Cc2ccc(-c3nc4cc5[nH]cnc5cc4nc3-c3ccccc3)cc2)CC1`, the residual activity was 59% in assay [1]; 55% in assay [2]; 51% in assay [3]; 95% in [4]; 72% in [5]; 101% in assay [6]. In addition, the residual activity in [7] was found to be 80%; in [8] it was 103%; in assay [9] it was 85%; in assay [10], 100%; in [11], 94%; in assay [12] it was 110%. For the same compound, the residual activity was 94% in assay [13]; 112% in assay [14]; 123% in assay [15]; 108% in assay [16]; 106% in assay [17]; 101% in [18]. For the same compound, the residual activity in assay [19] and in [20] was 98% each time.
With `COc1cc2nccc(Oc3ccc(NC(=O)Nc4cc(C)on4)c(Cl)c3)c2cc1OC`, the residual activity in assay [8] was 105%.
Regarding `CN[C@@H]1C[C@H]2O[C@@](C)([C@@H]1OC)n1c3ccccc3c3c4c(c5c6ccccc6n2c5c31)C(=O)NC4`, the residual activity in assay [7] turned out to be 0%; in [18], 87%.
Regarding `O=C1NC(=O)C(c2cn(CCCn3ccnc3)c3ccccc23)=C1Nc1ccccc1`, the residual activity in assay [8] worked out at 78%.
On to `COc1cc(OC)c(/C=C2\C(=O)Nc3ccccc32)c(OC)c1`, for which the residual activity stood at 74% in assay [1]; 87% in [2]; 69% in assay [3]; 70% in assay [4]; 68% in assay [5]; 95% in [6]. Also, the residual activity was found to be 86% in assay [7]; 101% in assay [8]; 99% in [9]; 89% in assay [10]; 91% in [11]; 95% in assay [12]. Further, the residual activity in assay [13] came to 84%; in [14], 105%; in assay [15] it was 95%; in assay [16], 132%; in assay [17], 106%; in assay [18], 102%. The residual activity in assay [19] was found to be 98%; in [20] it was 104%.
Consider `CCOc1cc2ncnc(Nc3cccc(Br)c3)c2cc1OCC`, for which the results for the residual activity in assay [8] and in assay [10] were 97% and 100%, respectively.
On to `Nc1nc(Nc2ccc(S(N)(=O)=O)cc2)nn1C(=O)c1c(F)cccc1F`, for which the residual activity in assay [8] is 78%.
As for `CCc1nc(-c2ccc(OC)cc2)[nH]c1-c1ccncc1`, the residual activity in assay [1] came to 77%; in [2], 78%; in assay [3], 71%; in assay [4], 75%; in assay [5], 72%; in [14] it was 106%. In addition, the residual activity in assay [16] was 114%; in assay [17], 115%.
For `COc1ccc2c(c1)/C(=C/c1cnc[nH]1)C(=O)N2`, the residual activity was 41% in assay [2]; 14% in assay [3]; 67% in assay [4]; 25% in assay [5]; 23% in [6]; 3% in [7]. Further, the residual activity in [11] was 76%; in assay [13], 42%; in assay [16] it was 42%; in assay [17] it was 4%; in assay [19] it was 52%.
For the compound `O=C(c1cc2cc(O)ccc2[nH]1)c1cc2cc(O)ccc2[nH]1`, the residual activity in assay [8] was 79%.
Still for that read-out and setting: as for `Nc1nc(Nc2ccc(S(N)(=O)=O)cc2)nn1C(=S)Nc1c(F)cccc1F`, the figure is 77%.
In the case of `O=C1Cc2c([nH]c3ccc(Br)cc23)-c2ccccc2N1`, the residual activity in assay [8] was 95%.
Turning to `O=C(Nc1nc2ccccc2n1CCN1CCOCC1)c1cccc([N+](=O)[O-])c1`, the residual activity in assay [8] turned out to be 107%.
On to `COc1cc2ncnc(Nc3cccc(Cl)c3)c2cc1OC`, for which, in [8], the residual activity stood at 108%.
Same read-out and setting: next, `Cn1c2ccccc2c2c3c(c4c5ccccc5n(CCC#N)c4c21)CNC3=O`: 69%.
For the compound `c1cc(-c2cnn3cc(-c4ccc(OCCN5CCCCC5)cc4)cnc23)ccn1`, the residual activity is 0% in assay [1]; 3% in assay [2]; 1% in assay [3]; 11% in [4]; 1% in assay [5]; 10% in [6]. The residual activity was 1% in [7]; 101% in assay [10]; 100% in assay [14]; 76% in [15]; 85% in [18]; 34% in [19]. Moreover, the residual activity in assay [20] is 62%.
